The entries come from a sample that favours hits as a whole.
Tgondii IFNg = blocks Toxoplasma gondii growth in the presence of IFN-gamma. hit rate 3.8% among 69,000. Toxoplasma gondii growth in IFN-gamma-treated host cells; hits give low values. activity change, negative = inhibition, % (concentration not given with the values); in the data active = activity change below about -70%, passing the limit was not always enough;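 note: host cells are HeLa cells infected with Toxoplasma gondii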
An asterisk follows results filed as active; ! = a repeat was not active.

SMILES	Tgondii IFNg
Cc1ccc2c(c1)Cc1c(C(=O)NN3CCCCC3)nn(-c3ccc(Cl)cc3Cl)c1-2	-75*!
O=C(Nc1ccc2c(c1)OCO2)c1c(O)c2cccnc2n(Cc2ccccc2)c1=O	113
C=CCN1CCN(Cc2nccs2)Cc2cccnc21	3
CN(C)CCN1CC[C@H]2[C@@H]1CCN2C(=O)Cc1cccs1	8
CN1CCN(C)C2(CCN(c3cc(NCCO)ncn3)CC2)C1	6
COCCN1CCO[C@H]2CN(S(=O)(=O)c3cccnc3)C[C@@H]2C1	2
Cc1noc(C)c1CN1CC2CNC(C2)C1 (stereo not given)	0
CCc1cc2c(cc1-c1csc(-c3snnc3C)n1)C(C)(C)CCC2(C)C	-15
O=C1NCCN(CC2CC2)C12CCN(Cc1cccnc1)CC2	-1
CC[C@H]1CN2CCC1C[C@@H]2[C@H](O)c1ccnc2ccc(OC)cc12 (stereo not given in full)	-79*
O=C(NCc1ccco1)c1cc2cccnc2n(Cc2ccccc2)c1=O	-45
COc1ccc(CC(=O)N2CCN(Cc3ccc4c(c3)OCO4)CC2)cc1OC	13
COCCO[C@@H]1C[C@@H]2CN(C(=O)c3ccncc3)CCN2C1	53
Fc1ccc(C(OCCN2CCCC2)c2ccc(Br)cc2)cc1 (stereo not given)	-62
Cc1nc(CN2CC3CN(Cc4ccccn4)CC3C2)cs1 (stereo not given)	-2
O=C(NC(=O)c1c(F)cccc1F)Nc1cc(Cl)c(OC(F)(F)C(F)C(F)(F)F)cc1Cl (stereo not given)	-76*
CCOP(=S)(OCC)Oc1nc(Cl)c(Cl)cc1Cl	-76*!
C[C@@H]1O[C@@H](O[C@@H]2C[C@@H](O)[C@]3(CO)[C@H]4[C@H](O)C[C@]5(C)[C@@H](C6=CC(=O)OC6)CC[C@]5(O)[C@@H]4CC[C@]3(O)C2)[C@H](O)[C@H](O)[C@H]1O	-81*
O=C(CCCN1CCC2(CC1)C(=O)N(Cc1cccc(F)c1)CN2c1ccccc1)c1ccc(F)cc1	-83*!
O=C(NCc1ccc(F)cc1)c1cc2cccnc2n(Cc2ccccc2)c1=O	-54
O=C(NCc1cccs1)c1cc2cccnc2n(Cc2ccc(F)cc2)c1=O	-10
CN1CCC2(CCCN(c3cnccn3)C2)CC1	6
Cc1cccc(CN2C[C@H]3CN(c4ccsc4)C(=O)[C@@H]3C2)n1	-12
COc1ccc(NC(=O)c2cc3cccnc3n(Cc3ccccc3)c2=O)cc1	236
Cc1cc(Br)ccc1NC(=O)c1cc2cccnc2n(Cc2ccccc2F)c1=O	96
SMILES	Tgondii IFNg
CCCCc1ccc(NC(=O)c2cc3cccnc3n(Cc3ccc(Cl)cc3)c2=O)cc1	22
c1cnc(OCC2CCC3C2OCCN3Cc2ccco2)nc1 (stereo not given)	25
N#CC(C#N)=Cc1ccc([N+](=O)[O-])c(O)c1	13
COCCn1c(C(=O)O)cc2cc(Cl)ccc21	221
CCN1C[C@H]2[C@H](OC)CCN(C(=O)COc3ccccc3OC)[C@H]2C1	-35
N#Cc1cccc(NC2COC3(CCCN(CC(=O)O)C3)C2)n1 (stereo not given)	59
c1ccc(CN2CC[C@H]3[C@@H]2CCN3Cc2cccs2)nc1	-14
CCN1C[C@H]2CN(Cc3nccn3C)C[C@H]2C1=O	-4
CC(NC(=O)c1cc2cccnc2n(Cc2ccc(F)cc2)c1=O)c1ccccc1 (stereo not given)	-115*
C[C@]12[C@H](O)CC3C(CC[C@@H]4C[C@@H](O)CC[C@]34C)[C@@]1(O)CC[C@@H]2C1=CC(=O)OC1 (stereo not given in full)	-79*
O=S(=O)(c1ccc(F)cc1)N1CC2CNCC2C1 (stereo not given)	90
CCCN1CCC[C@@H]2Cc3[nH]ncc3C[C@H]21	-73*
c1cncc(CN2CCOCC3(CCC(Cn4cncn4)O3)C2)c1 (stereo not given)	28
CCC(=O)N1CCC2(CC1)C(=O)N(Cc1cccnc1)CCN2C	-2
CN(C)c1ncc2c(c1C(=O)O)CCN(S(=O)(=O)C1CC1)C2	1
c1ccc(CN2CCO[C@H]3[C@H]2CC[C@H]3OCc2cccnc2)nc1	9
